From PubChem BioAssay AID463190 (Sanford-Burnham Center for Chemical Genomics, 2010)
Hit rate of the full screen: of about 330,000 compounds, about 7,300 (2.2%) were called active.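 How the source made its calls: active means inhibition of at least 40%; inactive means the rest.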 Many of the other results were omitted from the sample, so actives are more common in it than they were.

Assay: growth inhibition of tim10-1 ts yeast – luminescence, uHTS, primary screen (AID 463190);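 further: mutant grown at 25 °C; 0% = DMSO wells with yeast and 100% = wells holding no yeast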
Details: S. cerevisiae tim10-1 ts strain growth, BacTiter-Glo, 24 h; at 20 µM; hits give high values

Row | SMILES | inhibition
1 | COc1ccc(N2CCN(Cc3ccc(Br)s3)CC2)cc1 | 19.9% (inactive)
2 | CCc1ccccc1N1CN(Cc2ccco2)CNC1=S | 17.4% (inactive)
3 | O=C(COC(=O)CCCSc1nc2ccccc2[nH]1)Nc1ccc(Oc2ccccc2)cc1 | 14.2% (inactive)
4 | CC(C)(C)C(=O)/C(C#N)=C/c1ccc(O)cc1 | 8.78% (inactive)
5 | CCOc1ccc2nc(N3CCCN(C(=O)Nc4ccccc4C)CC3)c(C#N)cc2c1 | 42.1% (active)
6 | COc1ccc2c(CC(=O)N3CCc4cc(OC)c(OC)cc4C3)coc2c1 | 8.12% (inactive)
7 | CC(=O)c1ccccc1OCc1ccc(C(=O)c2ccccc2)cc1 | 9.55% (inactive)
8 | Cc1ccc(C(=O)O)cc1S(=O)(=O)NCC1CCCO1 (stereo not given) | -1.57% (inactive)
9 | CC(C)Oc1ccc(CC(=O)NNC(=S)Nc2ccc(Br)cc2)cc1 | 17.7% (inactive)
10 | NC(=O)c1ccsc1NC(=O)c1ccco1 | -3.6% (inactive)
11 | Cc1ccc(-c2csc(-c3c[nH]c4ccccc34)n2)cc1 | 60.4% (active)
12 | COC(=O)c1c(NC(=O)COc2ccc(Cl)cc2Cl)sc2c1CC(C)(C)NC2(C)C | 43.6% (active)
13 | CCn1c(CNc2ccc(OC)cc2)nnc1SCC(=O)c1ccc(OC)cc1 | 25.4% (inactive)
14 | Cc1ccc(C(=O)NC2CCN(C(=O)Nc3ccccc3Cl)CC2)cc1 | -3.39% (inactive)
15 | COc1ccc(/C(N)=N/OC(=O)CCCc2ccccc2)cc1 | 45.1% (active)
16 | COc1ccc(S(=O)(=O)NCCCc2ccccc2)cc1 | 19.3% (inactive)
17 | S=c1[nH]nc(-c2cccnc2)n1/N=C/C(Cl)=C\c1ccccc1 | 41.6% (active)
18 | Cc1cccc(OCC(=O)Nc2ccc(NC(=O)c3ccco3)c(C)c2)c1 | 1.89% (inactive)
19 | Cn1c(=O)c2c(ncn2CC(COCc2ccccc2Cl)OCc2ccccc2Cl)n(C)c1=O (stereo not given) | 19.9% (inactive)
20 | CN(C)CCN(C(=O)CN1C(=O)c2ccccc2C1=O)c1nc2cc3c(cc2s1)OCCO3 | -13.3% (inactive)
21 | Clc1ccc(-c2csc(-c3ccncc3)n2)cc1 | 24.5% (inactive)
22 | COc1ccccc1CNC(=O)c1ccc(SC)cc1OC | 41.4% (active)
23 | COc1ccc(-n2c(=O)[nH]c3cc(C(=O)NCCc4ccc(OC)c(OC)c4)ccc3c2=O)c(OC)c1 | 7.83% (inactive)
24 | c1ccc(-c2cn3c(n2)CCc2ccc4cccnc4c2-3)cc1 | 42% (active)

Row | SMILES | inhibition
25 | CCOC(=O)c1c(C)oc2ccc(OCC(=O)N(CC)CC)cc12 | 14.2% (inactive)
26 | Clc1cccc(-c2nc(NCC3CCCO3)c3ccccc3n2)c1 (stereo not given) | 17.9% (inactive)
27 | Cc1ccc(S(=O)(=O)n2nc(OC(=O)C(C)(C)C)cc2N)cc1 | 25.5% (inactive)
28 | O=C(NN=Cc1ccc(N2CCOCC2)cc1)c1cc2ccccc2cc1O | 0.793% (inactive)
29 | Nc1nc(-c2sc3nc4c(cc3c2N)CCCC4)nc(N2CCOCC2)n1 | 27.8% (inactive)
30 | NC(=O)CCC(NS(=O)(=O)c1ccc(Cl)cc1)C(=O)NCc1ccccc1Cl (stereo not given) | -4.94% (inactive)
31 | O=C(c1cc(COc2cccc(C(F)(F)F)c2)on1)N1CCSCC1 | 26.2% (inactive)
32 | C=CCNC(=O)CC12CC3CC(C1)CC(CC(=O)NCC=C)(C3)C2 | 9.8% (inactive)
33 | O=C(Cc1ccccc1)Nc1c(C(=O)N2CCCCCC2)cnn1-c1ccccc1 | 29.5% (inactive)
34 | CCOC(=O)N1CCC(N2Cc3cccc(C(=O)Nc4c(C)cccc4CC)c3C2=O)CC1 | 51% (active)
35 | NC(=O)C1=C[C@@H](c2ccc3c(c2)OCO3)C[C@@H](OCCCCO)O1 | -9.86% (inactive)
36 | CCCCNC(=O)C(C)N(CCN(C)C)C(=O)CCCN1C(=O)NC(c2ccc(Cl)cc2)C(C(=O)OCc2ccccc2)=C1C (stereo not given) | 6.33% (inactive)
37 | c1ccc2c(c1)CCc1snnc1-2 | -9.47% (inactive)
38 | COCCOC(=O)C1=C(C)N=c2s/c(=C\c3cccs3)c(=O)n2C1c1cccs1 (stereo not given) | 15.4% (inactive)
39 | CCn1c(Cc2ccccc2)nnc1SCc1nc2ccccc2c(=O)[nH]1 | 8.33% (inactive)
40 | CCC(=O)Nc1ccc(S(=O)(=O)Nc2c(NC)c3ccccc3oc2=O)cc1 | 27% (inactive)
41 | C/C(=N\Nc1nc(Nc2ccccc2)nc(N2CCOCC2)n1)c1cccs1 | 41.3% (active)
42 | Cc1ccc(C(=O)Nc2c(C#N)c(C)c(C)n2Cc2ccccc2)cc1 | 17.9% (inactive)
43 | CC(=O)c1cccc(NC(=O)C2CCCN(S(=O)(=O)c3cccc4nonc34)C2)c1 (stereo not given) | -2.16% (inactive)
44 | CCOc1ccccc1NC(=O)Cn1nnc(C(=O)NCc2cccs2)c1N | 10.5% (inactive)
45 | COc1ccccc1CNS(=O)(=O)c1ccc2c(c1)NC(=O)CS2 | -7.01% (inactive)
46 | Cc1cc(C)cc(NC(=O)c2cccc(NC(=O)C3C4CC5OC(=O)C3C5C4)c2)c1 (stereo not given) | 4.38% (inactive)
47 | CCC(=O)N1CCc2cc(S(=O)(=O)NC(C(=O)N3CCc4ccccc4C3)C(C)C)ccc21 (stereo not given) | 40.2% (active)
48 | COc1ccccc1Nc1nc(N)nc(CSC(=S)N2CCOCC2)n1 | 23.3% (inactive)

Row | SMILES | inhibition
49 | CCOc1ccc(NC(=O)COc2ccc(C(=O)N3CCC(C(N)=O)CC3)cc2OC)cc1 | 3.08% (inactive)
50 | CCc1ccc(-c2cc3c(=O)n(CC(=O)NCCCN4CCN(Cc5ccccc5)CC4)nc(C)n3n2)cc1 | 43.7% (active)
51 | O=C(c1ccc(F)cc1)n1c(=S)nc2ccccn21 | 26.9% (inactive)
52 | N#Cc1ccccc1Sc1ccccc1C(=O)OCC(=O)NC1CCCCC1 | 1.29% (inactive)
53 | O=C(c1cc(=O)c2ccccc2o1)N1CCN(c2ccccc2)CC1 | 5.8% (inactive)
54 | COc1ccc2nc(/N=C(\N)NC(=O)Nc3ccccc3)nc(C)c2c1 | 50% (active)
55 | O=C(COC(=O)CCOc1ccccc1)Nc1cc(S(=O)(=O)N2CCCCC2)ccc1Cl | 46.3% (active)
56 | O=C(Nc1cccc(Cl)c1)c1cc(S(=O)(=O)N2CCCCC2)c[nH]1 | -3.59% (inactive)
57 | COc1ccc2c(c1)cc1n2CCN=C1NN | 43.7% (active)
58 | Cc1ccc(C(=O)COC(=O)CCN2C(=O)C3C4CC(C(Br)C4Br)C3C2=O)cc1 (stereo not given) | 7.92% (inactive)
59 | C=CCNC(=O)COC(=O)c1ccccc1C(=O)N(C)C1CCCCC1 | 16.1% (inactive)
60 | O=C(CCN1C(=O)c2ccncc2C1=O)Nc1cc(F)ccc1F | 7.78% (inactive)
61 | Cc1ccnc(SCCn2c(N(C)Cc3ccccc3)nc3c2c(=O)n(C)c(=O)n3C)n1 | 30% (inactive)
62 | CCn1c(-c2cc(OC)ccc2OC)csc1=Nc1c(C)n(C)n(-c2ccccc2)c1=O | 22.1% (inactive)
63 | CCc1nccn1S(=O)(=O)c1cccc([N+](=O)[O-])c1 | -8.99% (inactive)
64 | CCOC(=O)c1cc(-c2ccccc2C)n(Cc2cc(C)no2)n1 | 9.65% (inactive)
65 | COC(=O)CC(=O)N1CCN(c2ccc(Cl)c(Cl)c2)CC1 | 5.73% (inactive)
66 | CC1=NN(C(N)=S)C(=O)C1N=Nc1cc(Cl)ccc1Cl (stereo not given) | 38.6% (inactive)
67 | CCn1c(SCC(=O)Nc2cc(C)c(Cl)cc2OC)nnc1-c1ccco1 | 14% (inactive)
68 | O=C(c1ccccc1)N1CCC(CC2CC(c3ccc(Cl)cc3)=NO2)(C(=O)NCC2CCCCC2)CC1 (stereo not given) | 41.2% (active)
69 | COc1ccc(/C=N/Nc2ncnc3sc4c(c23)CCCC4)cc1O | 40.7% (active)
70 | CCOC(=O)C1=C(c2ccccc2)NC(=O)NC1c1cc(OCC)c(O)c([N+](=O)[O-])c1 (stereo not given) | -5.37% (inactive)
71 | O=C(CN1CCN(C2CCCCC2)CC1)Nc1ccccc1N1CCCCC1 | -10.4% (inactive)
72 | O=C(O)c1cccc2c1C(=O)N(C1CCCC1)C2 | 8.44% (inactive)

Row | SMILES | inhibition
73 | O=c1ccc2c(-c3ccccc3S(=O)(=O)O)c3ccc(O)c(O)c3oc-2c1O | 38.3% (inactive)
74 | CCOC(=O)C1(S(=O)(=O)c2ccc(Cl)cc2)CCN(Cc2ccccc2)CC1 | 39.5% (inactive)
75 | CCc1cccc(CC)c1NC(=S)Nc1ccc2cn[nH]c2c1 | 18.2% (inactive)
76 | C/C=C(\C)C(=O)NCCN1C2=NC[C@H](Cc3ccc(O)cc3)N2C[C@@H]1Cc1ccc(OC)cc1 | -7.43% (inactive)
77 | CCCN(CCC)c1c([N+](=O)[O-])c(=O)oc2ccccc12 | 11% (inactive)
78 | COc1ccc(CNC(=O)[C@@H]2CC=C[C@@H]3CCN(C4CC4)C(=O)[C@@H]32)cc1 | 6.25% (inactive)
79 | CS(=O)(=O)n1nc(-c2ccco2)nc1N | 3.68% (inactive)
80 | COc1ccc(/C=C/C2=CC(C)(C)NC(=S)N2)c(OC)c1 | 42.8% (active)
81 | Cc1cccc(NC(=O)c2nc(S(=O)(=O)Cc3ccccc3)ncc2Cl)c1 | 23.9% (inactive)
82 | S=C(NCCCc1ccccc1)Nc1ccc(Br)cc1 | 64.1% (active)
83 | CCOC(=O)C1CCCN(S(=O)(=O)c2ccc3c(c2)C(C)(C)C(=O)N3C)C1 (stereo not given) | -10.8% (inactive)
84 | CC(=NCc1ccco1)c1c(C(F)(F)F)[nH]n(-c2nc3ccccc3s2)c1=O | 75.2% (active)
85 | O=C(O)c1cccc(S(=O)(=O)N2CC=C(c3ccccc3)CC2)c1 | 13.4% (inactive)
86 | CCc1ccc2nc(N(CCCN(C)C)C(=O)c3ccc4c(c3)OCCO4)sc2c1 | 16% (inactive)
87 | CCOC(=O)/C=C/c1ccc(C(F)(F)F)cc1S(=O)(=O)NC(C)(C)C | 44.1% (active)
88 | Cc1ccc(/C=C/C(=O)O)cc1S(=O)(=O)N1CCC(Cc2ccccc2)CC1 | -0.486% (inactive)
89 | Cc1ccc(S(=O)(=O)N2CCN=C2SCc2c(F)cccc2Cl)cc1 | -8.21% (inactive)
90 | COc1ccc(CCNc2nc(C)cc(C)n2)cc1OC | -4.02% (inactive)
91 | O=C(CCNS(=O)(=O)c1ccccc1C(F)(F)F)Nc1ccncc1 | -1.52% (inactive)
92 | CC(=O)c1cc(C#N)c(SCC(=O)Nc2nccs2)nc1C | -56.3% (inactive)
93 | CC12COC3(C(=O)Nc4ccc(Cl)cn4)CC1CCC32C (stereo not given) | 33.3% (inactive)
94 | COc1cccc(CNS(=O)(=O)c2cc3c(cc2C)n(C)c(=O)c(=O)n3C)c1 | 8.44% (inactive)
95 | Cc1cc(-c2ccc(S(=O)(=O)N3CCN(c4cccc(C(F)(F)F)c4)CC3)s2)on1 | -2.35% (inactive)
